# TPT1 inh: Candida albicans TPT1 enzyme inhibitors, primary screen, biochemical, fluorescence polarization; tRNA 2'-phosphotransferase TPT1 (Candida albicans SC5314); recombinant caTPT1, FP RNA substrate dephosphorylation; inhibition, % at 5 µM; 0.81% of 300,000 active; AID 1962, 2009;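 active = inhibition above the mean of all tested compounds plus 3 SD, set per screening campaign, cut at about 24% in these data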;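 note: plate controls were DMSO alone for no effect and ferristatin control at 100 nM for full effect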
# Rpn11 inh: Rpn11 (PSMD14) deubiquitinase inhibitors, primary screen, biochemical, fluorescence polarization, uHTS; 0.59% of 360,000 active; 26S proteasome non-ATPase regulatory subunit 14 (Homo sapiens), O00487; human 26S proteasome, Ub4-pepOG fluorescence polarization; 20S core pre-blocked with epoxomicin; AID 588493, 2011; inhibition, % at 20 µM;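 active = inhibition at 20 µM, scaled to each plate's controls, above about 33%, limit read from the data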
# dFosB act-1: activators of delta FosB homodimer, primary screen, biochemical, fluorescence polarization, TAMRA-CDK5 oligo, single point. AID 493131, 2011. activation, % at 25 µM. purified delta FosB; percent of positive-control signal above neutral wells. 0.99% of 340,000 active;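 active = mean activation above about 17%, with every replicate also reaching it, limit read from the data, passing the limit was not always enough; inconclusive = only one of the two conditions met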
# Target sequence (P13346 whole entry, looked up): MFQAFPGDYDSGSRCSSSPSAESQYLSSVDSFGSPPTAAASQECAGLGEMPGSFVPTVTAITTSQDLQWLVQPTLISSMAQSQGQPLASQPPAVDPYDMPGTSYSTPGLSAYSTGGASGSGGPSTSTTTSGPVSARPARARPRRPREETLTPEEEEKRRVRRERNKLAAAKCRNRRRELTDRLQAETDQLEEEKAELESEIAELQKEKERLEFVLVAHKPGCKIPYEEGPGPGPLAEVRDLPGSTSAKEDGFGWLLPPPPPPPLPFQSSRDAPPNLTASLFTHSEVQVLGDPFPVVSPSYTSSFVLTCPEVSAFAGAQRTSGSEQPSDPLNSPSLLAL
# ZTA counter: ZTA (EBV) inhibition in EBNA-1 counter-screen; P03206; inhibition, % at 11 µM; AID 2234; ZTA-DNA binding, fluorescence polarization; 0.15% of 320,000 active; in the data active = inhibition above about 33%
# Target sequence (P03206 whole entry, looked up): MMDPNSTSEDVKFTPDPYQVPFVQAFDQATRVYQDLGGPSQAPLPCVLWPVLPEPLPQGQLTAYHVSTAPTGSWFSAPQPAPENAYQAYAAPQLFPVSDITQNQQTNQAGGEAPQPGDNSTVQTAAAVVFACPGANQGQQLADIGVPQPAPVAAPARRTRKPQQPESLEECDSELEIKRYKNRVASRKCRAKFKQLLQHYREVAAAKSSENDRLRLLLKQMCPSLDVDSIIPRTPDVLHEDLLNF
# EBNA-1 inhibitor: EBNA-1 DNA-binding inhibitors, primary screen, biochemical, fluorescence polarization | inhibition, % at 14.8 µM | 0.34% of 300,000 active; in the data active = inhibition above about 28%
# GRIN3A LBD mod: binders of NR3A ligand-binding domain, primary screen, biophysical, differential scanning fluorimetry, uHTS; Glutamate receptor ionotropic, NMDA 3A (GRIN3A) ligand-binding domain; NR3A LBD differential scanning fluorimetry, Tm shift; 0% = protein alone, 100% = glycine-bound protein; Tm shift relative to glycine control, % at 25 µM; 2.5% of 340,000 active;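 active = melting temperature shift of at least 10% of the positive control shift, at one fixed dose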
# dFosB act-2: activators of mouse delta FosB DNA binding, confirmation, biochemical, fluorescence polarization, TAMRA-CDK5 oligo, cherry-picked samples | shares compounds with dFosB act-1 | purified delta FosB; normalised: neutral wells 0, positive control 100 | activation, % at 24.9 µM | 2,400 tested, under 10 active | AID 588690, 2011;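 active = highest replicate activation at or above 34% and every replicate reaching that threshold; inconclusive = meets only one of the two criteria; inactive = meets neither criterion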;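 note: higher polarization means more probe DNA bound by delta FosB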
# * hit, by the source's call; ? = inconclusive; / = not tested or not shown. Most compounds without a hit are left out; they make up all but 4.5% or so of the library.
SMILES,TPT1 inh,Rpn11 inh,dFosB act-1,ZTA counter,EBNA-1 inhibitor,GRIN3A LBD mod,dFosB act-2
COc1ccc(N2C(=O)CSC2c2ccc3c(c2)OCO3)cc1 (stereo unspecified),0,1,1,-2,4,0,/
C/C(=N\NC(=O)c1c(Cl)c(C)nn1C)c1cccc(NC(=O)COc2ccccc2)c1,-5,-4,29*,15,7,0,-2
CCOC(=O)C1CCCN(C(=O)CCNS(=O)(=O)c2cc(Br)cnc2N)C1 (stereo unspecified),1,-1,-5,8,3,2,/
Cc1cc(C)c2[nH]c(=O)c(CN(CC3CCCO3)C(=S)NCc3ccco3)cc2c1 (stereo unspecified),3,4,0,9,-1,2,/
Cc1ccc(-c2cc(C(=O)Nc3cccnc3)[nH]n2)c(O)c1C,-2,-7,25*,9,6,28*,3
CCN(CC)c1ccc2c(C)c(Cl)c(=O)oc2c1,-5,-9,-15,-10,-14,1,/
O=C(Nc1ccc(NS(=O)(=O)c2ccccc2)cc1)c1ccc(Cl)cc1,3,-5,26*,-5,1,-5,1
O=C(CN1C(=O)NC(Cc2ccccc2)C1=O)Nc1ccc(OC(F)F)cc1 (stereo unspecified),1,-4,4,-8,-6,4,/
CC(C)c1nc(SCC(=O)Nc2ccc3c(c2)OCCO3)c2c(=O)n(C)c(=O)n(C)c2n1,0,-5,24*,-7,-10,1,8
COc1ccc(S(=O)(=O)NCC(=O)N(CC(=O)NCC2CCCO2)Cc2ccc(F)cc2)cc1 (stereo unspecified),2,-4,-6,-3,4,0,/
COc1cccc(/C=N/NC(=O)CN(C2=NS(=O)(=O)c3ccccc32)c2ccccc2)c1,-2,-2,22*,-17,16,0,0
Cn1c(SCC(=O)Nc2cccc(S(=O)(=O)N3CCOCC3)c2)nnc1-c1ccncc1,-3,7,1,-1,-4,1,/
CN1CCN(c2ccc(NC(=O)COc3cccc4ccccc34)cc2)CC1,-1,-11,-3,-2,-8,-9,/
CN(C)/N=C/c1ccc(P(c2ccc(/C=N/N(C)C)o2)c2ccc(/C=N/N(C)C)o2)o1,-6,-3,-14,-3,-7,-2,/
O=C(Nc1cc(S(=O)(=O)Nc2ccccc2Cl)ccc1O)c1cc2c(s1)CCCC2,-2,-2,32*,1,2,12*,3
COc1ccc(/C=N/NC(=O)c2cc(-c3ccc4c(c3)OCO4)n[nH]2)cc1OC,-4,-8,73*,-8,14,25*,-4
CCCn1c(N)c(C(=O)CSc2nc3ncc(Cl)cc3[nH]2)c(=O)n(C)c1=O,/,14,28*,6,/,0,5
C=CCn1c(SCC(=O)NCc2ccc3c(c2)OCO3)nc2scc(-c3ccc(F)cc3)c2c1=O,0,-5,45*,-8,16,-2,1
Cc1ccc(S(=O)(=O)N(C)c2ccc(OC(=O)CN3C(=O)NC4(CCCC4)C3=O)cc2)cc1C,2,10,25*,-1,-1,-2,3
CCOc1ccc(-n2nnc3c(=O)n(CC(=O)NCc4ccco4)cnc32)cc1,0,5,22*,10,-6,0,4
CCCCn1c(N)c(N(CCOC)C(=O)c2sc3cc(F)ccc3c2Cl)c(=O)[nH]c1=O,3,0,-8,-3,5,-1,/
Clc1cccc(Cl)c1/C=C/c1nc2ccccc2[nH]1,1,-3,-14,19,11,3,/
COc1ccc(CCN2CC(C(=O)NCCc3cccc(F)c3)CCC2=O)cc1 (stereo unspecified),/,-4,0,/,/,-1,/
Cc1ccc2nc(C(Cl)(Cl)Cl)nc(N/N=C/c3ccc([N+](=O)[O-])cc3)c2c1,/,8,3,/,/,-1,/
CCOC(=O)/C=C/[C@H]1CCc2cccc(C)c2O1,/,1,-6,-8,/,1,/
SMILES,TPT1 inh,Rpn11 inh,dFosB act-1,ZTA counter,EBNA-1 inhibitor,GRIN3A LBD mod,dFosB act-2
Cc1ccc(S(=O)(=O)N2C(=O)CCC2C(=O)O/N=C(\N)c2cccc([N+](=O)[O-])c2)cc1 (stereo unspecified),-1,2,-10,-2,0,5,/
Cc1ccc(-n2ncc3c2CC(C)(C)CC3NC(=O)CCc2ccc(=O)[nH]n2)cc1 (stereo unspecified),-2,3,-3,-5,7,-5,/
CS(=O)(=O)c1ccc2nc(NC(=O)c3cccc(NS(=O)(=O)c4ccc(F)c(F)c4)c3)sc2c1,-1,4,29*,6,8,26*,-8
O=C(CCNS(=O)(=O)c1ccc(Cl)cc1)N1CCOCC1,-3,6,-3,-15,0,-3,/
Cc1ccc2nc(-c3ccc(SCC(=O)Nc4nnc(C)s4)nc3)[nH]c2c1,1,1,72*,0,19,24*,2
C=CCn1c(SCC(=O)Nc2sccc2C#N)nc2sc(C)c(C)c2c1=O,2,7,23*,8,-16,1,-6
O=C(NC12CC3CC(CC(C3)C1)C2)c1ccc([N+](=O)[O-])o1,4,2,-2,14,4,1,/
O=C(NNC(=O)c1cccc(S(=O)(=O)N2CCN(c3ccccc3)CC2)c1)c1ccc(Cl)cc1,-1,2,58*,-1,-1,3,1
Cc1oc(-c2ccccc2Cl)nc1CN1CCCC1c1ccc(F)cc1 (stereo unspecified),3,10,-5,-12,8,-1,/
O=C(CSc1nc2ccccc2c(=O)n1Cc1ccc(F)cc1)NCc1cccs1,-1,-3,35*,-9,6,-4,-2
COc1ccc2nc(SCC(=O)Nc3ccc4sc(C)nc4c3)c(C#N)cc2c1,12,17,21*,1,13,-2,-14
CCC(C)c1ccc(S(=O)(=O)N2CCN(S(=O)(=O)c3ccc(NC(C)=O)cc3)CC2)cc1 (stereo unspecified),1,2,80*,11,-4,0,-1
Cc1sc2nc(SCC(=O)Nc3ccc(S(N)(=O)=O)cc3)[nH]c(=O)c2c1C,-4,-7,101*,12,4,-6,0
NS(=O)(=O)c1ccc(NC(=O)c2cc(-c3cc(Cl)ccc3O)n[nH]2)cc1,/,0,38*,/,/,34*,-2
O=[N+]([O-])c1ccc(Nc2nc(N/N=C/c3cccc(F)c3)nc(N3CCCC3)n2)cc1,0,0,120*,-2,15,25*,3
O=S(=O)(Nc1ccc2oc(-c3ccccc3)nc2c1)c1ccccc1,-4,0,-7,-2,5,-5,/
Cc1ccc2nc(-c3ccc(SCC(=O)Nc4ccc5c(c4)OCCO5)nc3)[nH]c2c1,1,3,50*,5,19,26*,-5
CN(C)S(=O)(=O)c1ccc(C(=O)OCC(=O)c2ccc3c(c2)NC(=O)CO3)cc1,-1,8,27*,7,7,-1,1
Cc1cc2nc(-c3ccc(SCC(=O)Nc4ccc5c(c4)OCCO5)nc3)[nH]c2cc1C,11,16,32*,8,8,15*,3
